# Experimental data from PubChem BioAssay (Tox21).
# Activity calls are given as the source filed them. Where a call stands in place of a potency, no number is given. Unless noted, the call rests on the fitted dose curve; in most records, active means well fitted curve in the direction sought with a large enough effect in the repeat runs; inconclusive means weak or mixed curves; inactive means no such curve, though single readings can be large; an effect the other way counts as inactive or inconclusive.
# Assays:
# [1] = qHTS assay for small molecule agonists of the p53 signaling pathway (AID 651631; calls by dose curve; further: nearly all actives have a fitted effect of over 15% in size)
# In short: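 Testing took place in human colorectal HCT-116 cells with stable p53RE-driven beta-lactamase. After 16 h of compound exposure at 37 °C, a FRET substrate was added and fluorescence recorded 2 h later.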
# [2] = qHTS assay for small molecule disruptors of the mitochondrial membrane potential - cell viability (AID 720634; calls by dose curve;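 further: human HepG2 liver cancer cells; series mostly up to about 83 µM; nearly all actives have a fitted effect of over 20% in size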)
# In short: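 HepG2 cells, 2,000 per well, attached overnight, then treated 1 hr at 37 C, 5% CO2. Viability read as ATP by CellTiter-Glo luminescence after 30 min at room temperature. Read in the same wells as the m-MPI membrane-potential dye assay.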
# [3] = biological target: Glucocorticoid receptor (Homo sapiens) (UniProt P04150); experiment: qHTS assay to identify small molecule agonists of the glucocorticoid receptor (GR) signaling pathway (AID 720691; active means well fitted activation curve with a large enough effect in the signal ratio in the repeat runs, not every such curve was filed as active; inconclusive means weak or mixed curves, or effect the other way; inactive means no such curve, though single readings can be large or run the other way; the % refers to the signal ratio)
# In short: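 GR-bla HeLa cells carrying a GRE-driven beta-lactamase reporter, exposed to compounds for 18 h at 37 C. Reporter activation read as fluorescence after 2 h with LiveBLAzer B/G FRET substrate at room temperature.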
# [4] = qHTS assay for identifying genotoxic compounds that show differential cytotoxicity against isogenic chicken DT40 cell lines with known DNA damage response pathways - Rev3 mutant cell line (AID 743014); further: nearly all actives have a fitted effect of over 55% in size; further: potency means the concentration at half of the fitted maximal effect
# [5] = qHTS assay to identify small molecule antagonists of the androgen receptor (AR) signaling pathway - cell viability counter screen (AID 743033; further: nearly all actives have a fitted effect of over 45% in size)
# [6] = biological target: Estrogen receptor (Homo sapiens) (UniProt P03372); experiment: qHTS assay to identify small molecule agonists of the estrogen receptor alpha (ER-alpha) signaling pathway (AID 743075; calls by dose curve;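 further: HEK293 GripTite cells with ER-alpha and UAS-driven beta-lactamase reporter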; further: potency means the concentration at half of the fitted maximal effect)
# [7] = biological target: Estrogen receptor (Homo sapiens) (UniProt P03372); experiment: qHTS assay to identify small molecule agonists of the estrogen receptor alpha (ER-alpha) signaling pathway using the BG1 cell line (AID 743079); further: nearly all actives have a fitted effect of over 20% in size; further: potency means the concentration at half of the fitted maximal effect
# [8] = qHTS assay to identify small molecule antagonists of the estrogen receptor alpha (ER-alpha) signaling pathway using the BG1 cell line (AID 743080; calls by dose curve; further: series mostly up to about 70 µM; nearly all actives have a fitted effect of over 25% in size)
# In short: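 Antagonist mode: compounds in DMSO were pinned onto BG1-Luc-4E2 cells alongside 17beta-estradiol agonist, incubated 21.5 h, and ERE-driven luciferase measured with ONE-Glo. Cytotoxicity was multiplexed using CellTiter-Fluor fluorescence.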
# [9] = qHTS assay to identify small molecule antagonists of the estrogen receptor alpha (ER-alpha) signaling pathway using the BG1 cell line - cell viability counter screen (AID 743081);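 further: compound given together with 17beta-estradiol as the ER stimulus; series mostly up to about 70 µM; nearly all actives have a fitted effect of over 45% in size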
# [10] = biological target: Peroxisome proliferator-activated receptor gamma (Homo sapiens) (UniProt P37231); experiment: qHTS assay to identify small molecule agonists of the peroxisome proliferator-activated receptor gamma (PPARg) signaling pathway (AID 743094; active means well fitted activation curve with a large enough effect in the signal ratio in the repeat runs, not every such curve was filed as active; inconclusive means weak or mixed curves, or effect the other way; inactive means no such curve, though single readings can be large or run the other way; the % refers to the signal ratio)
# In short: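 GeneBLAzer PPARg UAS-bla HEK293H cells were plated, rested 5 h, then exposed to compounds for 17 h at 37C. Beta-lactamase activity was read by LiveBLAzer B/G FRET substrate fluorescence after 1 h at room temperature.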
# [11] = qHTS assay to identify small molecule phospholipidosis (PLD) inducers (AID 1259344; active means well fitted curve in the direction sought with a large enough effect; inconclusive means small, poorly fitted or top-dose-only effect, or another doubt; inactive means no such curve, though single readings can be large; an effect the other way counts as inactive or inconclusive)
# In short: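 HepG2 cells grown on collagen I take up LipidTOX Red while exposed to compound for 24 h; after fixation they are imaged at 20x and pit metrics are extracted.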
# [12] = qHTS assay for small molecule agonists of the p53 signaling pathway - cell viability (AID 651633; calls by dose curve; further: nearly all actives have a fitted effect of over 30% in size; further: potency means the concentration at half of the fitted maximal effect)
# In short: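 p53RE-bla cells, seeded at 4,000 per well and rested 5 h at 37 C/5% CO2, received compounds in DMSO for 16 h at 37 C. CellTiter-Glo was then added, and luminescence was read after 30 min at room temperature to gauge cytotoxicity.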
# [13] = qHTS assay for small molecule disruptors of the mitochondrial membrane potential (AID 720635); further: potency means the concentration at half of the fitted maximal effect
# In short: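 HepG2 cells (2,000/well) attached overnight at 37C, then took compound for 1 hr at 37C, 5% CO2. Mito-MPS dye was added for 30 min; fluorescence was read at 490/535 nm (monomers) and 540/590 nm (aggregates).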
# [14] = qHTS assay to test for compound auto fluorescence at 590 nm (red) in HepG2 cells (AID 720674)
# In short: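 Compound auto-fluorescence is scored relative to Rose Bengal sodium, measured at 540/590 nm in live HepG2 cultures after 1 hr compound contact (37 C, 5% CO2).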
# [15] = qHTS assay to test for compound auto fluorescence at 460 nm (blue) in HEK293 cells (AID 720678)
# In short: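 Cells were seeded and left to adhere for 4-5 hr at 37C. Compounds were then pin-transferred. After an overnight incubation at 37C under 5% CO2, intrinsic fluorescence at 405/460 nm was measured and referenced to triamterene.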
# [16] = qHTS assay to test for compound auto fluorescence at 590 nm (red) in HEK293 cell free culture (AID 720683)
# In short: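 Tox21 10K library compounds were pinned into cell-free DMEM with 10% FBS and fluorescence was read at excitation 540 nm. Activity is expressed as Rose Bengal sodium equivalency.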
# [17] = qHTS assay to identify small molecule antagonists of the glucocorticoid receptor (GR) signaling pathway - cell viability counter screen (AID 720693); further: nearly all actives have a fitted effect of over 55% in size; further: potency means the concentration at half of the fitted maximal effect
# [18] = qHTS assay to identify small molecule antagonists of the androgen receptor (AR) signaling pathway using the MDA cell line - cell viability counter screen (AID 743041; further: nearly all actives have a fitted effect of over 45% in size)
# In short: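 Viability counter screen run alongside the AR antagonist reporter: cells seeded 5 h before compound, R1881 added, 16 h incubation at 37C without CO2, fluorescent CellTiter-Fluor signal quantified.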
# [19] = biological target: Estrogen receptor (Homo sapiens) (UniProt P03372); experiment: qHTS assay to identify small molecule antagonists of the estrogen receptor alpha (ER-alpha) signaling pathway (AID 743069; active means well fitted curve in the direction sought with a large enough effect in the signal ratio in the repeat runs, not every such curve was filed as active; inconclusive means weak or mixed curves, or effect the other way; inactive means no such curve, though single readings can be large or run the other way; the % refers to the signal ratio; further: potency means the concentration at half of the fitted maximal effect)
# In short: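 Estradiol-stimulated ER-alpha-UAS-bla HEK293 cells, 18 hr compound exposure at 37C. LiveBLAzer B/G substrate, 2 hr RT, fluorescence read.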
# [20] = qHTS assay for identifying genotoxic compounds that show differential cytotoxicity against isogenic chicken DT40 cell lines with known DNA damage response pathways - wild type cell line (AID 743012); further: nearly all actives have a fitted effect of over 60% in size; further: potency means the concentration at half of the fitted maximal effect
# In short: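 Wild-type DT40 cells (300/well) exposed to compounds for 40 hours at 37 C/5% CO2. Viability read by CellTiter-Glo luminescence after 30 min at room temperature.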
# Chain of Glucocorticoid receptor (Homo sapiens) (P04150 whole entry, looked up): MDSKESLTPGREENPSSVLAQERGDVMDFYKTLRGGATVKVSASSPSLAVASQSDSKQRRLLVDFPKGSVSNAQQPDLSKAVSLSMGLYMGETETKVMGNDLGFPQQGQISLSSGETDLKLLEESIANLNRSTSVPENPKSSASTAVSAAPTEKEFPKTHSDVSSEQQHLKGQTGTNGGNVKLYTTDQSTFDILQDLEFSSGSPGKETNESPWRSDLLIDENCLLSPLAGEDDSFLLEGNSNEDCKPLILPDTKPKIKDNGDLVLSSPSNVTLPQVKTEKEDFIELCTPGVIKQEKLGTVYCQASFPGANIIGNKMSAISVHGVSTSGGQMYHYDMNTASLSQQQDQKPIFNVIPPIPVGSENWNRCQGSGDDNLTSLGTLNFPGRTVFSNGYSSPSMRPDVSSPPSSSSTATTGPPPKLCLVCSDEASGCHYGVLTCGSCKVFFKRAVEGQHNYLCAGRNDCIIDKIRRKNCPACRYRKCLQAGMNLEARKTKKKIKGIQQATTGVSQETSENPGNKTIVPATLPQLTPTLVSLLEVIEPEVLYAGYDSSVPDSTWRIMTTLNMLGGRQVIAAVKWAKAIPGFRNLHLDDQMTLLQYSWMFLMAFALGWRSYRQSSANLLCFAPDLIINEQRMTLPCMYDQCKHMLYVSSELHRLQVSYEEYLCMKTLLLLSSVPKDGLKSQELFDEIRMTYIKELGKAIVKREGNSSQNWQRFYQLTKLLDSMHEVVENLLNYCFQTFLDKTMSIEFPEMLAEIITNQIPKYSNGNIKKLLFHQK
# Chain of Estrogen receptor (Homo sapiens) (P03372 whole entry, looked up): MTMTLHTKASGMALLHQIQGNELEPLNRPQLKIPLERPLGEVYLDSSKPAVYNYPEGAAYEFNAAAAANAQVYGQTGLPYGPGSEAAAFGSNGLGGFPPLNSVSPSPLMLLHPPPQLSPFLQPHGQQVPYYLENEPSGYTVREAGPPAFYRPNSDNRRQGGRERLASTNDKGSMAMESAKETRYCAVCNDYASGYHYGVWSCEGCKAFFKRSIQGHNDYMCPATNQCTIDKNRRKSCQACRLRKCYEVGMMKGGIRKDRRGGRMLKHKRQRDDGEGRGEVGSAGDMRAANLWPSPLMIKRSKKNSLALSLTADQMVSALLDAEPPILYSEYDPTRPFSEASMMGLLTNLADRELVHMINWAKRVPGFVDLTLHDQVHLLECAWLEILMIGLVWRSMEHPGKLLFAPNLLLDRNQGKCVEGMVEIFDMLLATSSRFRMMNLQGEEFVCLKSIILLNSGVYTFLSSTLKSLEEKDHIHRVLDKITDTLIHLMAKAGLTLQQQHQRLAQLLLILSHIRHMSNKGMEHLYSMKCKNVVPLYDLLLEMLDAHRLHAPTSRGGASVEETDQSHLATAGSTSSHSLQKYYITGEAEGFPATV
# Chain of Peroxisome proliferator-activated receptor gamma (Homo sapiens) (P37231 whole entry, looked up): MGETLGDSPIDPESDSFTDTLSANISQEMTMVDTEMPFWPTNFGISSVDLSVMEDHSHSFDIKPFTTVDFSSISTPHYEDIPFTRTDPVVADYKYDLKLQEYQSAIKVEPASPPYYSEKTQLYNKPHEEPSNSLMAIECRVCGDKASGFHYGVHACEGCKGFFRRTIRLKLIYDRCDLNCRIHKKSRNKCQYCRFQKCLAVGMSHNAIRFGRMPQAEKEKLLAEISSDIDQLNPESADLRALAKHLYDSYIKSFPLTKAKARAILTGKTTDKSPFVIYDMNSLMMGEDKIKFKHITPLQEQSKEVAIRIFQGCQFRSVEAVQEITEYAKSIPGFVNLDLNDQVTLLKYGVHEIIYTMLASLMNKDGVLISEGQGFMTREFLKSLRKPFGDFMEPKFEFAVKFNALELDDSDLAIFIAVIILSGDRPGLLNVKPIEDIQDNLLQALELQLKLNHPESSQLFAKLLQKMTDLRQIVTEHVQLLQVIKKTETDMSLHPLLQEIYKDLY
Compound,Potency [1],Potency [2],Potency [3],Potency [4],Potency [5],Potency [6],Potency [7],Potency [8],Potency [9],Potency [10],Potency [11],Potency [12],Potency [13],outcome [14],Potency [15],outcome [16],Potency [17],Potency [18],Potency [19],Potency [20]
C[C@]12CCC(=O)C[C@@H]1CC[C@@H]1[C@@H]2CC[C@@]2(C)[C@H]1CC[C@]2(C)O,inactive,inactive,inactive,inactive,inactive,477 nM [inconclusive] (active),150 nM (active),inactive,inactive,inactive,inactive,,,,,,,,,
COC(=O)[C@@H]1[C@H]2CC[C@@H](C[C@H]1OC(=O)c1ccccc1)N2C,inactive,inactive,,inactive,inactive,inactive,inactive,inactive,inactive,,,inactive,inactive,inactive,inactive,inactive,inactive,inactive,inactive,
O=C(OCCN1CCCCC1)C(O)(c1ccccc1)c1ccccc1,,inactive,,inactive,,inactive,inactive,inactive,inactive,inactive,,inactive,,inactive,inactive,inactive,,inactive,inactive,inactive
CN(C)[C@H](Cc1ccccc1)c1ccccc1,,inactive,inactive,,inactive,inactive,inactive,inactive,inactive,inactive,,,inactive,inactive,inactive,,,inactive,inactive,inactive
C=C[C@H]1CN2CC[C@H]1C[C@H]2[C@H](OC(=O)OCC)c1ccnc2ccc(OC)cc12,inactive,inactive,inactive,,inactive,,,,inactive,inactive,,inactive,,inactive,inactive,inactive,inactive,inactive,,
CN1c2ccccc2C(NCCCCCCC(=O)O)c2ccc(Cl)cc2S1(=O)=O (stereo not given),,inactive,inactive,,inactive,inactive,inactive,inactive,inactive,inactive,,inactive,,,inactive,inactive,inactive,inactive,inactive,
COc1ccc2c3c1O[C@H]1C(=O)CC[C@H]4[C@@H](C2)N(C)CC[C@]314,,,,inactive,inactive,inactive,inactive,,inactive,inactive,,,,inactive,inactive,inactive,inactive,inactive,inactive,inactive
C[C@H]1CC[C@]2(NC1)O[C@H]1C[C@H]3[C@@H]4CC[C@H]5C[C@@H](O)CC[C@]5(C)[C@H]4CC[C@]3(C)[C@H]1[C@@H]2C,inactive,,,,inactive,inactive,inactive,inactive,inactive,,,inactive,,inactive,,inactive,inactive,,inactive,inactive
CCC1(c2ccccc2)C(=O)NC(=O)N(C)C1=O (stereo not given),inactive,,inactive,inactive,inactive,,,,inactive,inactive,,,,,inactive,,inactive,inactive,,
CN1CCCC(=C(c2cccs2)c2cccs2)C1,,inactive,,inactive,inactive,inactive,inactive,inactive,inactive,inactive,,,,inactive,inactive,,,inactive,inactive,
C=CCC1(C(C)CCC)C(=O)N=C(S)NC1=O (stereo not given),inactive,inactive,inactive,inactive,inactive,inactive,inactive,inactive,inactive,inactive,,,inactive,inactive,inactive,inactive,inactive,inactive,inactive,
C/C(=C\c1csc(C)n1)[C@@H]1C[C@@H]2O[C@]2(C)CCC[C@H](C)[C@H](O)[C@@H](C)C(=O)C(C)(C)[C@@H](O)CC(=O)O1,,inactive,inactive,2.4 nM (active),,,inactive,,inactive,inactive,,inactive,,inactive,inactive,inactive,inactive,inactive,inactive,1.9 nM (active)
O=C1CN(O)C(c2ccccc2)=c2cc(Cl)ccc2=N1,inactive,,inactive,inactive,inactive,,,,inactive,inactive,,inactive,inactive,inactive,inactive,inactive,inactive,inactive,,inactive
CN1[C@@H]2CC[C@H]1CC(OC1c3ccccc3CCc3ccccc31)C2 (stereo not given in full),,inactive,inactive,10100 nM (active),inactive,inactive,inactive,inactive,inactive,inactive,,inactive,,inactive,inactive,inactive,inactive,inactive,inactive,7170 nM (active)
F/C(COc1ccc2c(c1)[nH]c1ccccc12)=C1/CN2CCC1CC2,,inactive,inactive,8410 nM (active),inactive,inactive,inactive,,,,,,,inactive,inactive,inactive,inactive,,19000 nM [inhibitor] (active),
CC(C)[C@@]1(NC(=O)[C@@H]2C[C@@H]3c4cccc5[nH]cc(c45)C[C@H]3N(C)C2)O[C@@]2(O)[C@@H]3CCCN3C(=O)[C@H](Cc3ccccc3)N2C1=O,inactive,inactive,,,inactive,inactive,inactive,inactive,inactive,,,inactive,841 nM (active),inactive,inactive,inactive,inactive,inactive,,29800 nM (active)
C[C@]12CC[C@H]3[C@@H](CCC4=CC(=O)CC[C@@]43C)[C@@H]1CC[C@H]2O,,,,,inactive,,,,inactive,inactive,,inactive,,,inactive,inactive,inactive,inactive,,23700 nM (active)
Cc1ccccc1-n1c(CF)nc2ccc(N)cc2c1=O,inactive,,,inactive,,,,,inactive,,,inactive,inactive,inactive,inactive,inactive,inactive,,,
CCCCNCC(O)c1ccc(O)cc1 (stereo not given),inactive,inactive,inactive,inactive,,,,,inactive,,,,inactive,inactive,inactive,inactive,inactive,inactive,,inactive
O[C@H]1[C@H]2[C@H](O)CCCN2C[C@H]1O,,inactive,inactive,,,inactive,inactive,inactive,,inactive,,inactive,inactive,,inactive,inactive,inactive,inactive,inactive,inactive
C[C@]12CC[C@H]3[C@@H](CCC4=C(O)C(=O)CC[C@@H]43)[C@@H]1CC[C@@H]2OC(=O)CCC1CCCC1,inactive,inactive,inactive,,inactive,952 nM [inconclusive] (active),119 nM (active),inactive,inactive,inactive,,,inactive,inactive,inactive,inactive,inactive,inactive,,inactive
CCN(CC)CCO[C@H]1CC[C@@]2(C)C(=CC[C@@H]3[C@@H]2CC[C@]2(C)C(=O)CC[C@@H]32)C1,,inactive,,531 nM (active),inactive,inactive,inactive,inactive,inactive,inactive,,,inactive,inactive,inactive,,inactive,,inactive,1330 nM (active)
CCC(C)(S(=O)(=O)CC)S(=O)(=O)CC,inactive,,,inactive,inactive,inactive,inactive,inactive,,inactive,,inactive,,,inactive,inactive,inactive,inactive,inactive,
C[C@]12C[C@H]3S[C@H]3C[C@@H]1CC[C@@H]1[C@@H]2CC[C@]2(C)[C@@H](O)CC[C@@H]12,,,inactive,inactive,,256 nM [inconclusive] (active),143 nM (active),,inactive,,,,11400 nM (active),inactive,inactive,inactive,inactive,inactive,,
C[C@]12CC[C@H]3[C@@H](CCC4=C(Cl)C(=O)CC[C@@]43C)[C@@H]1CC[C@@H]2O,inactive,,,9440 nM (active),,2680 nM [inconclusive] (active),1500 nM (active),,inactive,inactive,,inactive,,inactive,inactive,inactive,inactive,inactive,,16800 nM (active)
CO[C@H]1[C@@H](O)C[C@H](O[C@H]2[C@@H](O)C[C@H](O[C@H]3[C@@H](O)C[C@H](O[C@H]4CC[C@@]5(C)[C@H](CC[C@@H]6[C@@H]5C[C@@H](O)[C@]5(C)[C@@H](C7=CC(=O)OC7)CC[C@]65O)C4)O[C@@H]3C)O[C@@H]2C)O[C@@H]1C,,inactive,,668 nM (active),,inactive,,,inactive,,,84.1 nM (active),699 nM (active),inactive,,inactive,756 nM (active),,,531 nM (active)
CC(=O)O[C@H]1C[C@H](O[C@H]2[C@@H](O)C[C@H](O[C@H]3[C@@H](O)C[C@H](O[C@H]4CC[C@@]5(C)[C@H](CC[C@@H]6[C@@H]5C[C@@H](O)[C@]5(C)[C@@H](C7=CC(=O)OC7)CC[C@]65O)C4)O[C@@H]3C)O[C@@H]2C)O[C@H](C)[C@H]1O[C@@H]1O[C@H](CO)[C@@H](O)[C@H](O)[C@H]1O,,inactive,inactive,,,,,,inactive,,,133 nM (active),750 nM (active),inactive,inactive,inactive,674 nM (active),,,750 nM (active)
CC(=O)[C@H]1CC[C@H]2[C@@H]3CC[C@@H]4C[C@H](O)CC[C@]4(C)[C@H]3CC[C@]12C,inactive,,inactive,,,26800 nM [activator] (active),29800 nM (active),,inactive,inactive,,,,inactive,inactive,inactive,inactive,inactive,inactive,
NCC[C@H](O)C(=O)N[C@@H]1C[C@H](N)[C@@H](O[C@H]2O[C@H](CN)[C@@H](O)[C@H](O)[C@H]2N)[C@H](O[C@@H]2O[C@H](CO)[C@@H](O)[C@H]2O)[C@H]1O,,,,inactive,inactive,inactive,inactive,inactive,inactive,inactive,,inactive,,inactive,inactive,inactive,,inactive,,
